“And” between values parts separate entries of the source, which are not always exact repeats. Equal values may be shown once. Out of some 300,000 compounds screened, about 37,000 (12%) were called active. Shown is part of a subset that was picked to be rich in actives. Values without a mark were called inactive. Cut-off read from the data, not from the text of the source: active = max response mostly above about 13% (no sharp cut-off); inactive = mostly below about 14%.

The text below walks through data of PubChem BioAssay AID2314 (National Center for Advancing Translational Sciences (NCATS), 2010).

This experiment is described as follows: Cycloheximide Counterscreen for Small Molecule Inhibitors of Shiga Toxin. Note: read at 38.3 µM for the half of the compounds with a filed dose; 0% is about no effect. The settings on record: cell reporter, cycloheximide protein synthesis inhibition counterscreen; active compounds read high. (In general: The purpose of a counterscreen is to sort out artefacts and off-target activity.)
As for `CSc1nc(C)cc(SC(C(C)=O)C(=O)Nc2ccccc2)n1` (stereo not given), the max response was 31.9% (active).

Consider `CCCC(C)NC(=O)C1CCN(C(=O)C2CC(=O)N(c3ccc(C)cc3)C2)CC1` (stereo not given), for which the max response was -4.68%.

As for `O=C(Cc1ccccc1)Nc1ccc(C(=O)Nc2ccccc2C(=O)O)cc1`, the max response was -2.41%.

Turning to `CC(C)(C)c1ccc(Cn2nnc3c(=O)[nH]c(C4CCCN(C(=O)c5ccco5)C4)nc32)cc1` (stereo not given), the max response is 4.58%.

For `Cc1ccc2c(c1)c1ncnc(N3CCc4ccccc4C3)c1n2C`, the max response was 42.1% (active).

As for `O=C(CC1Nc2ccccc2NC1=O)Nc1ccccc1NC(=O)CC1Nc2ccccc2NC1=O` (stereo not given), the max response was 34.5% (active).

In the case of `O=C(NCc1ccccc1Cl)c1ccc2c(=O)n(CC3CCCO3)c(=S)[nH]c2c1` (stereo not given), the max response was -1.12%.

As for `CCNC(=O)CCc1nc(-c2ccc(C)cc2)no1`, the max response is 18.6% (active).

For the compound `CCN(CC)CCC(c1ccc2c(c1)OCO2)c1c(OC)cc(OC)c2c(-c3ccccc3)cc(=O)oc12` (stereo not given), the max response is -5.1% and -16.4%.

As to `COc1cc(C(=O)NC(=S)NCc2ccco2)cc(OC)c1OC`, the max response is 2.82%.

Consider `Cc1cccc2c1cnn2C(=O)CCC(=O)NC1CCCCC1`, for which the max response is 4.44%.

With `CC(Sc1nnc(COc2ccccc2)n1-c1ccccc1)C(=O)O` (stereo not given), the max response is -3.12%.

Take `c1ccc(-c2ccc3c(c2)NC(C2Nc4cc(-c5ccccc5)ccc4O2)O3)cc1` (stereo not given): the max response is -0.428%.

Regarding `COc1ccc2c(c1OC)C(=O)N(c1ncn[nH]1)C2`, the max response was 2.6%.

Regarding `S=c1nc(C23CC4CC(CC(C4)C2)C3)nc2sccn12`, the max response was 1.25%.

In the case of `Cc1cc(-c2n[nH]c(=S)n2/N=C/c2ccco2)n[nH]1`, the max response was 0.979%.

`COc1cc(NC(=O)NCC2CCN(Cc3ccc(C)cc3)CC2)cc(OC)c1OC`: the max response was -2.97%.

As for `CCC(=O)Nc1cccc(NC(=O)CSc2nnc(-c3ccc(NS(C)(=O)=O)cc3)n2C)c1`, the max response was -1.2%.

`CC(C)[C@H](NC(=O)OCc1ccccc1)C(=O)OCc1ccccc1`: the max response was -4.84%.

In the case of `OC(COc1ccc2ccccc2c1)CN1CCOCC1` (stereo not given), the max response was 24% (active).

`COc1cccc(CNC(=O)Cn2c(=O)oc3cc(S(=O)(=O)N4CCCCC4)ccc32)c1`: the max response was 9.69%.

As to `CCCCCN1CC(O)=C(c2nc(-c3ccc(Cl)cc3)cs2)C1=N`, the max response was -0.837%.

Regarding `CC(=O)NC1=NN(C(C)=O)C(C)(c2ccc(C)cc2)S1` (stereo not given), the max response is -3.23%.

As to `Cc1ccc(/C=N/NC(=O)C2=NNC(c3ccccc3)(c3ccccc3)C2)c(O)c1`, the max response is 9.49%.

As to `COCC1CCCN(Cc2cn[nH]c2-c2cc3ccccc3o2)C1` (stereo not given), the max response was 7.39%.

Regarding `Clc1ccccc1-c1cc(COc2ccc3ccccc3c2)no1`, the max response is 6.98%.

For `COc1ccccc1N1CC(C(=O)Nc2nnc(SCC(=O)NCC3CCCO3)s2)CC1=O` (stereo not given), the max response was 8.07%.

As for `O=C1c2cccc3c([N+](=O)[O-])ccc(c23)C(=O)N1CC1CCCO1` (stereo not given), the max response was 20%.

With `COc1cccc(CNCc2ccc3c(c2)OCO3)c1`, the max response was 7.15%.

For `CN(C)c1ccc(/C=N/NC(=O)C(O)c2ccc(Br)cc2)cc1` (stereo not given), the max response was 8.48%.

With `O=C(c1ccc2c(c1)OCO2)N1CCN(C(=O)c2ccco2)CC1`, the max response is -3.05%.

With `C/C(=N\Nc1nncc2ccccc12)c1ccc(Cl)c([N+](=O)[O-])c1`, the max response is 17.3% (active).

As to `CN1CCN(C(=O)c2ccccc2NC(=O)COc2ccccc2Cl)CC1`, the max response was 16.7%.

As to `COc1ccccc1N1CCN(C(=O)c2cc(=O)c3cc(C)cc(C)c3o2)CC1`, the max response was -2.78%.

As for `CC(C)c1ccc(N(C(=O)c2ccco2)C(C(=O)NC2CCCC2)c2cccnc2)cc1` (stereo not given), the max response was -5.72%.

For the compound `Cc1ccc(Cn2c(C)c3cnn(CC(=O)NCc4ccccn4)c(=O)c3c2C)cc1`, the max response is -3.46%.

As to `CCCn1c(C(C)Nc2nc(-c3ccc(C)cc3)cs2)nc2cc(Cl)c(N3CCCCC3)cc21` (stereo not given), the max response was -2.37%.

With `CCc1ccc(NC(=O)CC2C(=O)NCCN2C(=S)Nc2ccccc2)cc1` (stereo not given), the max response is 5.14%.

For `C/C(N)=C(/C#N)C(=O)COC(=O)c1cc(-c2cccc(Br)c2)nc2ccccc12`, the max response was 0.776%.

Consider `CCCCOc1ccc(C(=O)NCc2ccco2)cc1`, for which the max response is 27.4% (active).

On to `CCCc1nn2c(=O)cc(CSCC(=O)Nc3cccc(C)c3)nc2s1`, for which the max response was -2.96%.

Regarding `Cn1c(NC(=O)c2ccccc2)nc2ccccc21`, the max response was 25.8% (active).

Consider `C/C(=N/NC(=O)C1COc2ccccc2O1)c1ccco1` (stereo not given), for which the max response is 4.02%.

Regarding `CN(Cc1ccccc1)C(=O)C1CCCN(c2ncnc3c2nc2n3CCCCC2)C1` (stereo not given), the max response is -3.17%.

Regarding `O=C(Cc1coc2ccc3ccccc3c12)NCc1cccs1`, the max response was 11.8% (active).

`CCc1ccccc1NC(=O)CCOc1ccccc1`: the max response was 0.846%.

With `COc1cccc(OCC(=O)NNC(=O)c2cnccn2)c1`, the max response was -1.98%.

With `CC(C)c1ccc(C2C(C(=O)c3ccco3)=C(O)C(=O)N2CC2CCCO2)cc1` (stereo not given), the max response is 10.1%.

As for `COCCN(C(=S)Nc1cccc(Cl)c1C)C(C)c1ccco1` (stereo not given), the max response was 5.55%.

Turning to `O=C(/C=C/c1ccc2c(c1)OCCO2)c1ccc(O)cc1`, the max response was 36.6% (active).

For the compound `CC(=O)NS(=O)(=O)c1ccc(NC(=O)C2C3C=CC(C3)C2C(=O)O)cc1` (stereo not given), the max response is -2.43%.

On to `O=C(CCC1CCCN(C(=O)c2ccc(F)c(F)c2)C1)N1CCN(c2ccccn2)CC1` (stereo not given), for which the max response was -2.81%.

On to `COC(=O)C1(C)NC(c2ccccc2OC)C2C(=O)N(c3ccccc3)C(=O)C21` (stereo not given), for which the max response is -3.69%.

For the compound `O=C(O)/C=C/c1cn(Cc2ccccc2)nc1-c1cccs1`, the max response is 0.958%.

With `Cc1cc(=O)oc2cc(OCC3CC(c4ccccc4Cl)=NO3)ccc12` (stereo not given), the max response was 13.7%.

As for `CCOC(=O)c1ccc(NC2Nc3cc(C)nn3S2)cc1` (stereo not given), the max response was 5.82%.

With `O=C(c1cc(Cl)cc(Cl)c1)N1CCC(=O)N(C(COCc2ccccc2)Cc2ccccc2)CC1` (stereo not given), the max response was -1.19%.

`CC(=O)c1ccc(S(=O)(=O)N2CCC3(CC2)OCCO3)cc1`: the max response was -6.29%.

Consider `Cc1nnc(NC(=O)/C=C/c2ccco2)s1`, for which the max response is 25.7% (active).

On to `CC(=O)Nc1ccc(NC(=O)CC2CCCC2)cc1`, for which the max response was 20.7% (active).
